Bioassay records from PubChem.
Only some compounds are listed: those with a hit (about 6.2% of all), similar ones and a draw of the others.
S2 tox: reduces viability in counter-screen for ATXN expression inhibitors; 400,000 compounds, 0.49% hits; S2 cells (HEK-293 line with an ATXN2-luciferase reporter) viability, CellTiter-Fluor protease fluorescence, 24 h; AID 651635; Potency, µM (series often up to 56.7 µM), most hits filed as cytotoxic; note: nearly all actives have a fitted effect of over 40% in size
HT1080NT lethal: kills 2HG-producing HT-1080-NT fibrosarcoma cells; 360,000 compounds, 1.6% hits; Potency, µM (series often up to 46.1 µM), most hits filed as cytotoxic; AID 686970; HT-1080-NT fibrosarcoma viability, CellTiter-Glo ATP luminescence, 48 h;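 note: NT is the 2HG producing partner of a matched IDH1 knockdown line; nearly all actives have a fitted effect of over 55% in size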
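750 cells/well, RPMI + 5% FBS; 2 h settle, compound pin-transfer, 48 h at 37 degrees C. CellTiter-Glo 10 min RT, luminescence. Normalized to DMSO and media-only wells.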
HT1080 IDH1KD tx: kills HT-1080 cells with IDH1 knockdown | HT-1080 IDH1 knockdown viability, ATP luminescence, 48 h | Potency, µM (top dose mostly 46.1 µM), usual class: cytotoxic | 360,000 compounds, 2% hits | AID 686971
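In this qHTS, HT-1080 cells depleted of IDH1 are exposed for 48 h at 37 °C to compound titrations. Toxicity is scored from CellTiter-Glo luminescence, with DMSO as full viability and medium alone as none.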
KB-3-1 cytotox: KB-3-1 parental cell cytotoxicity; 400,000 compounds, 1.4% hits; AID 1347075; Potency, µM (top dose mostly 46.1 µM), hits mostly cytotoxic; KB-3-1 viability, CellTiter-Glo ATP luminescence, 72 h; note: nearly all actives have a fitted effect of over 60% in size
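Cytotoxicity in the drug-sensitive parental line KB-3-1 was scored as loss of CellTiter-Glo luminescence following 72 h incubation with compound. Values come from curve fitting of normalized concentration-response data.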
ATXN2 expr inh: reduces ATXN2 reporter expression in HEK-293 cells; 360,000 compounds, 0.72% hits; HEK-293 ATXN2-luciferase reporter, luminescence, 24 h; AID 1745845; Potency, µM (top dose mostly 57 µM), usual class: inhibitors; note: nearly all actives have a fitted effect of over 55% in size
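ATXN2-luciferase reporter cells (luciferase flanked by upstream and downstream ATXN2 gene portions) were treated 24 h at 37 °C with compounds at up to 57 uM. SteadyGlo luminescence gave expression; GF-AFC fluorescence gave viability.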
KB-V1 cytotox: kills drug-selected multidrug resistant KB-V1 cells | KB-V1 MDR cells viability, CellTiter-Glo, 72 h | Potency, µM (highest dose often 46.1 µM), actives largely listed as cytotoxic | 400,000 compounds, 3.4% hits; note: nearly all actives have a fitted effect of over 60% in size
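Following 72 h at 37 degrees C with compound, KB-V1 cell viability was read by CellTiter-Glo luminescence, medium being phenol-red-free DMEM plus 10% FBS; concentration-response parameters came from normalized, curve-fitted qHTS data.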
Hits are given with their value; n = inactive; u = inconclusive; x = not tested or not shown; [ ] = dose if it differs, or a comment. Calls come from the whole dose curve; as a rule, active = well fitted curve in the direction sought with a large enough effect; inconclusive = small, poorly fitted or top-dose-only effect, or another doubt; inactive = no such curve, though single readings can be large; an effect the other way counts as inactive or inconclusive.

SMILES	S2 tox	HT1080NT lethal	HT1080 IDH1KD tx	KB-3-1 cytotox	ATXN2 expr inh	KB-V1 cytotox
O=C1CCCc2[nH]c(=O)c(C(=O)NCc3ccccc3)cc21	x	x	x	n	x	n
CS(=O)(=O)N1CCN(c2ccccc2NC(=O)c2ccc(-c3ccc(Br)cc3)o2)CC1	n	n	u	n	n	2.59µM
Cn1cnnc1SCC(=O)Nc1ccc(C#N)cc1	n	x	x	n	n	n
Cc1c(C(=O)NCc2ccc3c(c2)OCCO3)sc(=O)n1Cc1ccc(S(=O)(=O)N(C)C)cc1	n	n	u	u	n	9.2µM
COc1cccc(-c2nc(SCC(=O)Nc3ccc4c(c3)OCCO4)c(-c3ccc(C)cc3)[nH]2)c1	u	x	x	20.6µM	u	u
O=C(c1ccco1)N1c2ccccc2Sc2ccccc21	n	n	u	n	n	n
c1ccc2c(Oc3nc(Nc4ccc(N5CCOCC5)cc4)c4ncn(C5CCCCC5)c4n3)cccc2c1	x	x	x	x	n	x
COc1ccc(Nc2nc3ccccc3nc2NS(=O)(=O)c2ccc(Cl)cc2)cc1OC	n	x	x	u	n	u
Fc1cccc(/C=N/Nc2nccnc2Cl)c1	n	12µM	15µM	u	n	5.8µM
C/C(=N\NC(N)=O)c1ccccc1	n	n	n	n	n	u
COc1cc(C=C2C(=O)C=CC2=O)ccc1O	x	14.6µM	23.1µM	20.6µM	12.6µM	n
Cc1nc2c(ccc3nc(NC(=O)C4CC4)sc32)s1	n	u	u	u	n	21µM
Cc1ccc(C)c(N2CCN(C(=O)NCc3noc4ccccc34)CC2)c1	n	x	x	n	n	n
COc1ccccc1N(CC(=O)NCc1ccco1)S(=O)(=O)c1ccc(C)cc1	n	n	n	n	n	n
O=S(=O)(CCSc1ccccn1)c1nc2ccccc2s1	x	20µM	7.94µM	n	u	n
COc1cccc(C(=O)NC(=NCCc2c[nH]c3ccc(OC)cc23)Nc2nc(C)cc(C)n2)c1	n	x	x	n	n	23µM
CN(C)c1ccccc1C(=O)c1ccccc1N(C)C	n	u	4.61µM	4.61µM	n	u
CCOc1cccc(OCCCn2c(-c3ccc(Br)cc3)nc3ccccc3c2=O)c1	n	x	x	n	n	u
Cc1ccc(NC(=O)c2c(C)oc3ccc(O)c(CN4CCCC4)c23)c(C)c1	n	x	x	n	n	n
CCn1c(SCC(=O)Nc2cc(C)on2)nc2sc3c(c2c1=O)CCCC3	x	10µM	u	n	u	n
Cc1nn(CCC(=O)NC(C)C)c(=O)c2nn(-c3ccccc3)c(C)c12	n	x	x	n	n	u
O=Cc1ccccc1OCCOc1ccccc1C=O	u	10µM	7.08µM	n	n	n
CCOc1ccccc1NS(=O)(=O)c1ccc2c(c1)CC(C)N2C(=O)C1CCC1 (centres undefined)	n	x	x	u	u	u
CN(CCO)C(=O)c1ccc(-c2nn(C)c(=O)c3ccccc23)cc1	n	n	n	n	n	n
Nc1ccc2nc(-c3ccc(N)c(Cl)c3)[nH]c2c1	u	n	n	n	n	n
SMILES	S2 tox	HT1080NT lethal	HT1080 IDH1KD tx	KB-3-1 cytotox	ATXN2 expr inh	KB-V1 cytotox
Cc1cccc(-n2c(C)nnc2SCC(=O)NC(C)c2ccco2)c1 (centres undefined)	x	x	x	n	x	n
O=c1c2c3nc4ccccc4nc3n(/N=C/c3ccccn3)c2ncn1-c1ccccc1	n	5.8µM	u	n	u	u
Cc1ccc(S(=O)(=O)CC2CSc3nc(N)cc(=O)n32)cc1 (centres undefined)	n	n	n	n	n	n
CC(C)C[C@@H](CN1CCCC1CN1C(=S)NC[C@@H]1Cc1ccc(O)cc1)N1C[C@H](Cc2ccccc2)N(CC2CCCCCC2)C1=S (some centres undefined)	u	n	n	n	n	u
O=C(c1ccc(Cl)c(S(=O)(=O)N2CCc3ccccc32)c1)N1CCN(c2ccccc2O)CC1	u	n	u	n	u	18.4µM
COC(=O)c1ccc(NC(=O)C(=O)N2CCN(C(=S)Nc3ccc(OC)cc3)CC2)cc1	n	n	n	n	n	20.6µM
OCCNc1ncnc2c1c(-c1ccccc1)c(-c1ccccc1)n2Cc1ccco1	n	n	n	n	n	u
Nc1cc(Cc2ccccc2)ccc1O	n	n	n	n	n	18µM
COc1cc(C(CCN2CCCCC2)c2c(OC)cc(OC)c3c(-c4ccccc4)cc(=O)oc23)cc(OC)c1OC (centres undefined)	25.1µM	n	n	u	u	u
O=C(Nc1ccc(Oc2ccccc2)cc1)Nc1nnc(-c2ccncc2)s1	x	x	x	u	x	n
c1ccc(Cn2c(Cn3c(-c4cnccn4)nc4ccccc43)nc3ccccc32)cc1	u	u	n	n	n	9.2µM
CC(Oc1ccccc1)C(=O)Nc1ccc(C(N)=O)cc1 (centres undefined)	n	n	n	n	n	n
O=C(c1ccc([N+](=O)[O-])s1)N1CCN(c2cccc(Cl)c2)CC1	u	n	n	u	n	16µM
Cc1ccc(NC(=O)Cn2cccc2)cc1C	n	n	n	n	n	n
CCOc1ccc(OCC)c(NC(=O)CCc2nc3cccnc3n2-c2ccccc2)c1	n	x	x	n	n	n
O=C(NC(c1cccnc1)C(F)(F)F)c1cc(COc2ccc3c(c2)CCCC3)on1 (centres undefined)	u	n	n	20.6µM	n	u
CCc1sc2nc(SCC(=O)Nc3cc(C)on3)n(-c3cccc(OC)c3)c(=O)c2c1C	u	n	n	n	u	1.64µM
CCOc1cccc(CC(=O)Nc2ccc3nc(N4CCCCC4)cc(C)c3c2)c1OCC	n	x	x	n	n	n
Cc1ccc(C(=O)N2CCc3ccccc3C2)cc1S(=O)(=O)N1CCOCC1	n	n	n	n	n	u
O=[N+]([O-])c1ccc(-c2nc(C(Cl)Cl)c3ccccc3n2)cc1	u	n	n	13µM	4µM	n
O=C(c1ccc2c(c1)OCO2)C1CCCN(C2CCN(CCc3ccccc3)CC2)C1 (centres undefined)	n	10µM	23µM	n	n	n
COc1cc(NC(=O)Cn2c(=O)cc(C)c3c(C)nn(-c4ccc(C)cc4)c32)cc(OC)c1	n	x	x	n	n	n
COc1cccc(CN(C)C(=O)CNC(=O)c2ccc(-c3ccccc3)cc2)c1OC	n	u	4.6µM	n	u	u
CCCC(=O)NC(NC(=S)Nc1ccc(N=Nc2ccccc2)cc1)C(Cl)(Cl)Cl (centres undefined)	x	u	18.4µM	14.6µM	u	18.4µM
CC1=CC(C)(C)NC(=S)N1c1ccc(C)cc1	n	u	11µM	n	n	n
